About 83,000 compounds went through this panel and 20% of them were active in at least one assay; those are over-represented in the sample as a whole.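 Cell lines were cultured in 96-well plates, exposed to a single compound concentration, and assessed for percent growth 48 hours later.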 Calls of active or inactive are those of the source. Rule for the calls: active = growth percent below 10; inactive = the rest.
What was measured:
Test in all cases: NCI-60 one-dose screen, 48 h (100 = growth as untreated, 0 = no growth, -100 = all killed)
Settings in all cases: 10 µM unless noted
SR leukemia = test system: SR leukemia
RPMI-8226 leukemia = test system: RPMI-8226 leukemia
OVCAR-8 ovarian = test system: OVCAR-8 ovarian
OVCAR-5 ovarian = test system: OVCAR-5 ovarian
OVCAR-4 ovarian = test system: OVCAR-4 ovarian
SK-OV-3 ovarian = test system: SK-OV-3 ovarian
IGROV1 ovarian = test system: IGROV1 ovarian
OVCAR-3 ovarian = test system: OVCAR-3 ovarian
HS 578T breast = test system: HS 578T breast
NCI/ADR-RES ovarian = test system: NCI/ADR-RES ovarian
T-47D breast = test system: T-47D breast
BT-549 breast = test system: BT-549 breast
MDA-MB-435 melanoma = test system: MDA-MB-435 melanoma
SW-620 colon = test system: SW-620 colon
MCF7 breast = test system: MCF7 breast
HCT-116 colon = test system: HCT-116 colon
HCC-2998 colon = test system: HCC-2998 colon
KM12 colon = test system: KM12 colon

Measured: growth

COc1cc(/C=C/c2cc(/C=C/c3ccc(O)c(OC)c3)n(C(=O)Nc3ccc(F)cc3)n2)ccc1O
inactive: OVCAR-5 ovarian 31.3% | OVCAR-4 ovarian 35.5% | IGROV1 ovarian 17.4% | HS 578T breast 20% | NCI/ADR-RES ovarian 27.9% | T-47D breast 31.1% | SW-620 colon 10.5%
active: SR leukemia 2.53% | RPMI-8226 leukemia 3.32% | OVCAR-8 ovarian 0.475% | SK-OV-3 ovarian -18.7% | OVCAR-3 ovarian 3.89% | BT-549 breast -8.33% | MDA-MB-435 melanoma -2.32% | MCF7 breast 9.49% | HCT-116 colon 4.95% | HCC-2998 colon 6.92% | KM12 colon 2.44%

O=C(N/N=C/c1ccc(Cl)cc1Cl)c1ccc2nc(-c3ccc(Cl)cc3)[nH]c2c1
active: SR leukemia -24.2% | RPMI-8226 leukemia 2.83% | OVCAR-4 ovarian -17.9% | IGROV1 ovarian -27.4% | OVCAR-3 ovarian -52.9% | T-47D breast -13.1% | SW-620 colon -28.3% | MCF7 breast -20% | HCT-116 colon -1.88% | HCC-2998 colon 3.69% | KM12 colon -29.1%
inactive: OVCAR-8 ovarian 14.2% | OVCAR-5 ovarian 23.7% | SK-OV-3 ovarian 49.8% | HS 578T breast 33% | NCI/ADR-RES ovarian 41.2% | BT-549 breast 113% | MDA-MB-435 melanoma 38.8%

COCC[C@H]1CCC/C=C/[C@@H]2C[C@H](O)C[C@H]2[C@H](O)/C=C/C(=O)O1
inactive: RPMI-8226 leukemia 11.1% | OVCAR-4 ovarian 26.6% | SK-OV-3 ovarian 33.6% | IGROV1 ovarian 16.1% | HS 578T breast 30.1%
active: SR leukemia 2.43% | OVCAR-8 ovarian 5.65% | OVCAR-5 ovarian 9.73% | OVCAR-3 ovarian -47.8% | NCI/ADR-RES ovarian 3% | T-47D breast -10.9% | BT-549 breast 5.84% | MDA-MB-435 melanoma 9.56% | SW-620 colon -20.8% | MCF7 breast -8.53% | HCT-116 colon -66.7% | HCC-2998 colon 2.4% | KM12 colon -51.4%

CCN(CC)CCN(CCN(CC)CC)c1ccccc1
inactive: SR leukemia 111% | RPMI-8226 leukemia 103% | OVCAR-8 ovarian 91.4% | OVCAR-5 ovarian 94.3% | OVCAR-4 ovarian 101% | SK-OV-3 ovarian 92.7% | IGROV1 ovarian 90% | OVCAR-3 ovarian 109% | HS 578T breast 89.2% | NCI/ADR-RES ovarian 100% | T-47D breast 89.3% | BT-549 breast 54.3% | MDA-MB-435 melanoma 103% | SW-620 colon 95.8% | MCF7 breast 100% | HCT-116 colon 74.6% | HCC-2998 colon 91.5% | KM12 colon 108%

COc1cc(-c2nc3occn3c2-c2ccnc(NCCCNS(=O)(=O)c3ccccc3)n2)ccc1F
active: RPMI-8226 leukemia 5.21% | T-47D breast 8.36% | MDA-MB-435 melanoma 9.04%
inactive: SR leukemia 56.4% | OVCAR-8 ovarian 21.9% | OVCAR-5 ovarian 111% | OVCAR-4 ovarian 33% | SK-OV-3 ovarian 59.2% | IGROV1 ovarian 49.8% | OVCAR-3 ovarian 66.2% | HS 578T breast 75.6% | NCI/ADR-RES ovarian 20.5% | BT-549 breast 29.7% | SW-620 colon 65.2% | MCF7 breast 20.5% | HCT-116 colon 34.3% | HCC-2998 colon 69.1% | KM12 colon 30%

O=C(Cn1cc(CN2C(=O)c3ccccc3S2(=O)=O)nn1)Nc1cccc(Cl)c1
inactive: SR leukemia 113% | RPMI-8226 leukemia 104% | OVCAR-8 ovarian 113% | OVCAR-5 ovarian 112% | OVCAR-4 ovarian 109% | SK-OV-3 ovarian 79.3% | IGROV1 ovarian 108% | OVCAR-3 ovarian 106% | HS 578T breast 107% | NCI/ADR-RES ovarian 93.1% | T-47D breast 97% | BT-549 breast 133% | MDA-MB-435 melanoma 100% | SW-620 colon 102% | MCF7 breast 92.5% | HCT-116 colon 98.8% | HCC-2998 colon 93.5% | KM12 colon 104%

CCOC(=O)C1CCN(c2ccc(N3C[C@@H](CNCc4ccc(C(=N)N)cc4)OC3=O)cc2)CC1
inactive: SR leukemia 98.2% | RPMI-8226 leukemia 96.2% | OVCAR-8 ovarian 101% | OVCAR-5 ovarian 94.3% | OVCAR-4 ovarian 105% | SK-OV-3 ovarian 104% | IGROV1 ovarian 101% | OVCAR-3 ovarian 113% | HS 578T breast 102% | NCI/ADR-RES ovarian 105% | T-47D breast 96.2% | BT-549 breast 94.4% | MDA-MB-435 melanoma 104% | SW-620 colon 97.1% | MCF7 breast 97.2% | HCT-116 colon 98.9% | HCC-2998 colon 108% | KM12 colon 98.7%

Cc1nc2sc(C(=O)Nc3ccc(Cl)cc3)c(N)c2cc1C(O)c1ccccc1 (stereo unspecified)
active: OVCAR-3 ovarian 5.14% | MDA-MB-435 melanoma -12.6%
inactive: SR leukemia 11% | RPMI-8226 leukemia 15.5% | OVCAR-8 ovarian 49.7% | OVCAR-5 ovarian 59.6% | OVCAR-4 ovarian 64.9% | SK-OV-3 ovarian 51.3% | IGROV1 ovarian 53.9% | HS 578T breast 26.8% | NCI/ADR-RES ovarian 25.8% | T-47D breast 40.8% | BT-549 breast 59.2% | SW-620 colon 25.1% | MCF7 breast 21.1% | HCT-116 colon 25.9% | HCC-2998 colon 62.5% | KM12 colon 21.7%

C=CCn1c(SCC(=O)Nc2ccc(C(=O)/C=C/c3cc(OC)c(OC)c(OC)c3)cc2)nnc1-c1cc(-c2ccc(OC)cc2)nc2ccccc12
inactive: SR leukemia 50.9% | RPMI-8226 leukemia 55.5% | OVCAR-8 ovarian 72.8% | OVCAR-5 ovarian 105% | OVCAR-4 ovarian 90% | SK-OV-3 ovarian 98% | IGROV1 ovarian 98.5% | OVCAR-3 ovarian 93.4% | HS 578T breast 90.4% | NCI/ADR-RES ovarian 96.4% | T-47D breast 84.9% | BT-549 breast 90.1% | MDA-MB-435 melanoma 100% | SW-620 colon 90.8% | MCF7 breast 64.4% | HCT-116 colon 67.8% | HCC-2998 colon 107% | KM12 colon 94%

O=C(CCCCl)NNc1nccc(Nc2ccc(S(=O)(=O)Nc3ccncc3)cc2)n1
inactive: SR leukemia 95% | RPMI-8226 leukemia 104% | OVCAR-8 ovarian 106% | OVCAR-5 ovarian 103% | OVCAR-4 ovarian 101% | SK-OV-3 ovarian 101% | IGROV1 ovarian 101% | OVCAR-3 ovarian 104% | HS 578T breast 112% | NCI/ADR-RES ovarian 99.8% | T-47D breast 94.1% | BT-549 breast 120% | MDA-MB-435 melanoma 107% | SW-620 colon 113% | MCF7 breast 93.4% | HCT-116 colon 97.1% | HCC-2998 colon 103% | KM12 colon 101%

CC(C)[C@@]12C[C@@H](OC(=O)COC(=O)c3ccccc3)[C@@](C)(O1)[C@@H]1CC[C@@H](C)[C@H]1[C@@H]2OC(=O)/C=C/c1ccccc1
inactive: SR leukemia 78.6% | RPMI-8226 leukemia 85.3% | OVCAR-8 ovarian 31.7% | OVCAR-5 ovarian 95.7% | OVCAR-4 ovarian 87.2% | SK-OV-3 ovarian 88.1% | IGROV1 ovarian 114% | OVCAR-3 ovarian 94.8% | NCI/ADR-RES ovarian 25.2% | T-47D breast 60.1% | BT-549 breast 22.9% | MDA-MB-435 melanoma 99.8% | SW-620 colon 100% | MCF7 breast 81.9% | HCT-116 colon 83.6% | HCC-2998 colon 97.2% | KM12 colon 94.9%
active: HS 578T breast -14.4%

CCOC(=O)c1c(NC(=O)c2ccc(OC)cc2)sc2c(CN(C)C)c(O)ccc12
active: SR leukemia -21.5%
inactive: RPMI-8226 leukemia 15.8% | OVCAR-8 ovarian 84.2% | OVCAR-5 ovarian 90.6% | OVCAR-4 ovarian 85.2% | SK-OV-3 ovarian 99.6% | IGROV1 ovarian 90.7% | OVCAR-3 ovarian 106% | HS 578T breast 88.9% | NCI/ADR-RES ovarian 84.5% | T-47D breast 77.3% | BT-549 breast 95.5% | MDA-MB-435 melanoma 68.8% | SW-620 colon 70.4% | MCF7 breast 70.4% | HCT-116 colon 51.3% | HCC-2998 colon 23.1% | KM12 colon 81.8%

CCN(CC)c1ccc(/C=N/NC(=O)c2ccc(Nc3ccnc(C(F)(F)F)c3)cc2)c(O)c1
active: T-47D breast -2.74% | BT-549 breast -2.72%
inactive: SR leukemia 153% | RPMI-8226 leukemia 20% | OVCAR-8 ovarian 44.6% | OVCAR-5 ovarian 32.5% | OVCAR-4 ovarian 32.4% | SK-OV-3 ovarian 10.1% | IGROV1 ovarian 39.3% | OVCAR-3 ovarian 44% | HS 578T breast 64.9% | NCI/ADR-RES ovarian 26.3% | MDA-MB-435 melanoma 17.5% | SW-620 colon 41.5% | MCF7 breast 13.9% | HCT-116 colon 23.6% | HCC-2998 colon 38.3% | KM12 colon 24.6%

COc1cccc(C(=O)OCC(O)C(=O)NC23CC4CC(CC(C4)C2)C3)c1 (stereo unspecified)
inactive: SR leukemia 88.9% | RPMI-8226 leukemia 101% | OVCAR-8 ovarian 95.3% | OVCAR-5 ovarian 100% | OVCAR-4 ovarian 99.4% | SK-OV-3 ovarian 99.5% | IGROV1 ovarian 104% | OVCAR-3 ovarian 111% | HS 578T breast 98.8% | NCI/ADR-RES ovarian 95.2% | T-47D breast 98.3% | BT-549 breast 102% | MDA-MB-435 melanoma 97.6% | SW-620 colon 99.6% | MCF7 breast 89.1% | HCT-116 colon 96.7% | HCC-2998 colon 105% | KM12 colon 108%

O=C(Cn1nnc([N+](=O)[O-])n1)c1ccccc1
inactive: SR leukemia 84.3% | RPMI-8226 leukemia 40.6% | OVCAR-8 ovarian 101% | OVCAR-5 ovarian 114% | OVCAR-4 ovarian 91.5% | SK-OV-3 ovarian 99.8% | IGROV1 ovarian 96.1% | OVCAR-3 ovarian 100% | HS 578T breast 106% | NCI/ADR-RES ovarian 98.4% | T-47D breast 78.9% | BT-549 breast 113% | MDA-MB-435 melanoma 85.4% | SW-620 colon 91.1% | MCF7 breast 80.9% | HCT-116 colon 60% | HCC-2998 colon 102% | KM12 colon 95.9%

CCN1C(=O)N(CC)C2C1NN=C1SCC(=O)N12 (stereo unspecified)
active: HCT-116 colon 9.44%
inactive: SR leukemia 95.7% | RPMI-8226 leukemia 80.6% | OVCAR-8 ovarian 66.3% | OVCAR-5 ovarian 95.8% | OVCAR-4 ovarian 32.6% | SK-OV-3 ovarian 105% | IGROV1 ovarian 27.2% | OVCAR-3 ovarian 24.5% | HS 578T breast 98.4% | NCI/ADR-RES ovarian 84.6% | T-47D breast 31.9% | BT-549 breast 102% | MDA-MB-435 melanoma 99.1% | SW-620 colon 73.7% | MCF7 breast 18% | HCC-2998 colon 105% | KM12 colon 105%

Cc1ccc(/C=C(\C#N)C(=O)Nc2ncc(Cc3cc(Cl)ccc3Cl)s2)o1
active: OVCAR-4 ovarian 1.2%
inactive: SR leukemia 90.1% | RPMI-8226 leukemia 49.3% | OVCAR-8 ovarian 49.8% | OVCAR-5 ovarian 69.6% | SK-OV-3 ovarian 62% | IGROV1 ovarian 71.7% | OVCAR-3 ovarian 75.4% | HS 578T breast 13% | NCI/ADR-RES ovarian 52.5% | T-47D breast 51.1% | BT-549 breast 65.4% | MDA-MB-435 melanoma 30.4% | SW-620 colon 53.4% | MCF7 breast 49.6% | HCT-116 colon 54.4% | HCC-2998 colon 29.7% | KM12 colon 27%

From PubChem BioAssay (NCI)
